Molecules are shown by their SMILES. Values joined by “and” are separate entries in the source; they are usually repeats but may differ in a detail not shown here. Equal entries are not always repeated. Records with an inconclusive call do not appear. A call without a number means that no potency is given here. Active and inactive are the calls of the source. Calls come from the whole dose curve; as a rule, active = well fitted cell-killing curve with a large enough effect in the repeat runs; inconclusive = weak or mixed curves, or effect the other way; inactive = flat fitted curve, though single readings scatter.
Potency is the fitted concentration of half-maximal effect.

The assay can be described thus: cAMP Responsive Elements (CRE) small molecule antagonists, cell-based qHTS assay: qHTS cell viability counter screen (AID 2060913). Note: nearly all actives have a fitted effect of over 40% in size. Conditions: CRE-bla HEK293T viability, CellTiter-Glo luminescence, 5 h; series mostly up to 92.4 µM. A digest of the protocol: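 Cytotoxicity counter screen multiplexed with the CRE-bla antagonist read: HEK293T cells in DMEM with dialyzed FBS and 25 mM HEPES were treated 3 hrs under 0.25 uM final NKH477, then viability measured by CellTiter-Glo luminescence.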
In the case of `COc1ccc(C(=O)N2CCCC2=O)cc1`, the Potency entry is “inactive”.

With `O=C(O)COc1cc(Cl)c(Cl)cc1Cl`, the Potency result is “inactive”.

Turning to `Nc1cc2c3c(c1)C(c1ccccc1)=N[C@@H](NC(=O)c1cccnc1)C(=O)N3CC2`, the Potency result is “inactive”.

For the compound `O=S1(=O)OC(c2cc(Br)c(O)c(Br)c2)(c2cc(Br)c(O)c(Br)c2)c2ccccc21`, the Potency result is “inactive”.

Take `N#Cc1sc2c(=O)c3ccccc3c(=O)c=2sc1C#N`: the Potency was 61.1 µM (active).

`Cc1ccc(N)cc1`: the Potency result is “inactive”.

For `C=CC(=O)NCNC(=O)C=C`, the Potency result is “inactive”.

For `CCCCc1ccccc1`, the Potency entry was “inactive”.

`CCN(CC)C(C)C(=O)c1ccccc1` (stereo not given): the Potency entry was “inactive”.

In the case of `C=CC(N)=O`, the Potency result is “inactive”.

For the compound `CC(=O)CN(CC(C)=O)N=O`, the Potency entry was “inactive”.

For the compound `CCCCCCCCCCCOC(=O)c1ccccc1C(=O)OCCCCCCCCCCC`, the Potency result was “inactive”.

For `CC(=O)NC1CCSC1=O` (stereo not given), the Potency entry was “inactive”.

On to `CN(C)C(=S)SSC(=S)N(C)C`, for which the Potency is 12 µM (active) and 9.69 µM (active) and 7.5 µM (active).

With `CCC(CC)(CNC(=O)CCCO)c1cccc(OC)c1`, the Potency result was “inactive”.

For `CCOC(=O)OC1=C(c2cc(C)ccc2C)C(=O)NC12CCC(OC)CC2` (stereo not given), the Potency entry is “inactive”.

Turning to `CC(C)OS(C)(=O)=O`, the Potency entry is “inactive”.

Turning to `CCCCCCCCCCCCCCCC[N+](C)(C)C`, the Potency is 54.5 µM (active).

With `CC(C)(C#N)C(C)(C)C#N`, the Potency entry is “inactive”.

With `CCC[CH2][Sn]([CH2]CCC)([CH2]CCC)[O][Sn]([CH2]CCC)([CH2]CCC)[CH2]CCC`, the Potency was 1.5 µM (active).

Take `NNC(N)=S`: the Potency result was “inactive”.

With `CCNc1nc(NC(C)C)nc(SC)n1`, the Potency result was “inactive”.

For `N#C/C=C/c1ccccc1`, the Potency result was “inactive”.

Turning to `CCCN(CCC)CCc1c[nH]c2ccccc12`, the Potency entry was “inactive”.

For `Clc1cccc(SC2CCNCC2)n1`, the Potency entry is “inactive”.

For `CCCOC(=O)c1ccccc1C(=O)OCCC`, the Potency result was “inactive”.

Turning to `CCCCC(CC)COC(=O)c1c(Br)c(Br)c(Br)c(Br)c1C(=O)OCC(CC)CCCC` (stereo not given), the Potency result is “inactive”.

For the compound `CC(C)N(Cc1ccccc1)C(=O)C(C)(C)C`, the Potency result is “inactive”.

With `Cc1ccc(N)c(C)c1`, the Potency entry was “inactive”.

`O=[N+]([O-])c1ccc2ccc3cccc4ccc1c2c34`: the Potency entry is “inactive”.

Consider `Oc1cccc2cccnc12`, for which the Potency result was “inactive”.

In the case of `Cc1ccc(CCl)cc1`, the Potency entry is “inactive”.

Consider `Oc1ccc([C@H]2CNCc3c2ccc(O)c3O)cc1O`, for which the Potency result was “inactive”.

Regarding `C/C(=C\c1ccccc1)[N+](=O)[O-]`, the Potency entry was “inactive”.

`CCOP(=S)(OCC)SCSC(C)(C)C`: the Potency entry was “inactive”.

Consider `c1ccc2c(c1)oc1ccccc12`, for which the Potency result was “inactive”.

On to `O=CC(Br)(Br)Br`, for which the Potency entry was “inactive”.

Take `CCOP(=S)(OCC)SCCS(=O)(=O)CC`: the Potency entry is “inactive”.

As for `CC(C)(OO)c1ccccc1`, the Potency entry was “inactive”.

For `CC(C)CC(C)Nc1ccc(Nc2ccccc2)cc1` (stereo not given), the Potency entry was “inactive”.

The record behind these values is PubChem BioAssay (Tox21).
